Giardia FBPA inh – qHTS Assay for Inhibitors of Fructose-1,6-bisphosphate Aldolase from Giardia Lamblia. A8B2U2. purified Giardia FBPA. Potency, µM (doses to about 59.6 µM), for inactives: at the highest dose activity, negative = inhibition, hits mostly inhibitors. 290,000 compounds, 0.71% hits; note: potency is the fitted concentration of half-maximal effect; % is set by controls: 0 for no effect and ±100 for the full control effect; nearly all actives have a fitted effect of over 55% in size
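40 nM FBPA preincubated 10 min at RT with compound (up to 57.5 uM final), then substrate plus GAPDH/TPI/NAD/arsenate coupling and diaphorase/resazurin added. Fluorescence read after 20 min at RT, 525/598 nm.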
Cycloheximide cs – Cycloheximide Counterscreen for Small Molecule Inhibitors of Shiga Toxin. cell reporter, cycloheximide protein synthesis inhibition counterscreen. max response, %. 300,000 compounds, 12% hits; in the data active = max response mostly above about 13%, no sharp cut-off; inactive = mostly below about 14%; note: read at 38.3 µM for the half of the compounds with a filed dose; 0% is about no effect
Shiga toxin inh – A qHTS for Small Molecule Inhibitors of Shiga Toxin; 290,000 compounds, 9.2% hits; inhibition, % at 38.7 µM; Vero cells, Shiga toxin protein synthesis inhibition reporter; in the data active = inhibition mostly above about 28%, no sharp cut-off; inactive = mostly below about 43%; note: 0% is about no effect
RE007 growth inh – qHTS Assay for Inhibitors of the HIV-1 protein Vpr. S. pombe RE007 Vpr strain, BacTiter-Glo ATP luminescence, 24 h. 360,000 compounds, 0.21% hits. Potency, µM (top dose mostly 92.2 µM), inactives show at the highest dose activity change, negative = less growth, most hits filed as inhibitors; active = well fitted falling curve with a large enough effect; inconclusive = small, poorly fitted or top-dose-only effect; inactive = no such curve, though single readings can be large or run the other way; note: potency is the fitted concentration of half-maximal effect; % is set by controls: 0 for no effect and ±100 for the full control effect; nearly all actives have a fitted effect of over 50% in size
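Fission yeast RE007 carrying one integrated HIV-1 vpr copy, seeded at OD 0.01 in PMG+AL medium with 23 nL pinned compound. Grown 24 h at 30 degrees; viability read by BacTiter-Glo luminescence after 5 min.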
LmPK inhibitor – qHTS Assay for Inhibitors of Leishmania Mexicana Pyruvate Kinase (LmPK). Q27686. purified LmPK, Kinase-Glo ATP luminescence, 1 h. Potency, µM (series often up to 57.5 µM), without a hit: at the top dose activity change, negative = inhibition, usual class: inhibitors. 290,000 compounds, 0.37% hits. AID 1721, 2009; note: potency is the fitted concentration of half-maximal effect; % is set by controls: 0 for no effect and ±100 for the full control effect
Target sequence (Q27686 whole entry, looked up): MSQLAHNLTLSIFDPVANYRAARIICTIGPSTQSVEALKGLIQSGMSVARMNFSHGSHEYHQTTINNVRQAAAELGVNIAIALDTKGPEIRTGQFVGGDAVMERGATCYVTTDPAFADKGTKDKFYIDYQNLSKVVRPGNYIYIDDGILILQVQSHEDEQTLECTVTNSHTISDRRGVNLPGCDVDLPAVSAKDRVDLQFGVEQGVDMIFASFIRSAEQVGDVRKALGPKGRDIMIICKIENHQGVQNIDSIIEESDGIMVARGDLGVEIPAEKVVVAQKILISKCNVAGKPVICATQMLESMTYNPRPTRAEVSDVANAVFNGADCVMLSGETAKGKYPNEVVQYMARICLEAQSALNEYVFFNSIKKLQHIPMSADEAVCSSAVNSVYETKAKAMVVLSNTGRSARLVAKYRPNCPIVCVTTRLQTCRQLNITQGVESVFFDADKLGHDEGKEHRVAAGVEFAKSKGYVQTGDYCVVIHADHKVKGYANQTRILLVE
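Pyruvate kinase activity monitored as ATP production (luciferase luminescence). Conditions: 0.1 nM enzyme, 0.5 mM PEP, 0.1 mM ADP, 1 h, RT; normalized against uninhibited and no-enzyme wells.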
Tb PYK inh – qHTS of Trypanosoma Brucei Inhibitors; AID 624173, 2012; Potency, µM (top dose mostly 76.8 µM), for inactives: top-dose activity, negative = inhibition, most hits filed as inhibitors; pyruvate kinase (Trypanosoma brucei), Q57TT1; 410,000 compounds, 0.12% hits; TbPYK enzyme, Kinase-Glo Plus ATP luminescence, 45 min; note: potency is the fitted concentration of half-maximal effect; % is set by controls: 0 for no effect and ±100 for the full control effect; nearly all actives have a fitted effect of over 50% in size
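Assay buffer: 50 mM TEA pH 7.2, 100 mM KCl, 10 mM MgCl2, 0.05% BSA, 0.01% Tween-20. Pyruvate kinase from T. brucei plus substrate met compound, then ADP (130 uM final). Luminescence was read post 45 min RT.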
An asterisk follows results filed as active; ? = inconclusive; / = not tested or not shown; + = active, no number; ! = repeats disagree; [ ] = dose if it differs, or a comment. Only a selection was taken, and hits are over-represented in it overall. Unless noted, calls come from the whole dose curve; as a rule, active = well fitted curve in the direction sought with a large enough effect; inconclusive = small, poorly fitted or top-dose-only effect, or another doubt; inactive = no such curve, though single readings can be large; an effect the other way counts as inactive or inconclusive.

SMILES	Giardia FBPA inh	Cycloheximide cs	Shiga toxin inh	RE007 growth inh	LmPK inhibitor	Tb PYK inh
CCc1ccc(/C=N\NC(=O)c2ccc(Br)o2)s1	-11.9%	89.7*	99.6*	5.3%	-12.0%	4.6%
Cc1ccc(-c2cc(C(=O)NCCCn3ccnc3)no2)cc1	2.3%	25.9*	49.6*	3.0%	-10.6%	-1.4%
O=C(COc1ccc(Cl)cc1Cl)Nc1ccccc1NS(=O)(=O)c1cccs1	-8.1%	47.1*	94.4*	-6.9%	7.8%	-9.2%
CCN1CCN(CCC(=O)Nc2ccccc2OC)CC1	9.2%	-4.0	25.9	4.7%	5.6%	1.8%
O=C(NCc1cccs1)C1CCC(=O)N(Cc2cccc(C(F)(F)F)c2)C1 (configuration not stated)	1.2%	38.9*	7.6	2.9%	1.9%	-0.9%
O=C(NNc1ccc([N+](=O)[O-])cc1)c1ccccc1Cl	-5.4%	6.5	5.2	56.9%	1.0%	2.2%
COc1cccc(C=O)c1OCCCOc1cccc2cccnc12	-15.8%	38.3*	66.0*	1.4%	1.6%	4.4%
Cc1ccc(C)c(OCc2cc(C(=O)N3CCNC(=O)C3)no2)c1	-8.7%	15.4	6.8	-3.1%	4.2%	3.4%
Cc1c(C)n(CCO)c2ncnc(Nc3ccc(F)cc3)c12	4.0%	17.6	68.7*	8.5%	4.8%	0.0%
C/C(=N\Nc1nc(C)cc(-c2ccccc2)n1)c1ccc(C)o1	/	7.7	7.5	-26.5%	-1.5%	4.2%
COc1c(CO)cc(CO)cc(CO)c1=O	-6.7%	/	/	/	/	/
Cc1ccc(-c2ccc(OCC(=O)N3CCOCC3)cc2)cc1	-3.6%	41.8*	61.6*	-3.8%	-15.0%	-2.4%
O=c1c2ccccc2nc(COc2ccccc2)n1/N=C/c1ccco1	-1.0%	34.6*	69.4*	-4.8%	4.6%	2.7%
Cc1ccc(Sc2cc(C)nc(-c3ccccn3)n2)cc1	8.5%	30.8*	46.4	?	-0.2%	1.0%
O=[N+]([O-])c1ccc(C(O)CNC(=S)Nc2ccccc2)cc1 (configuration not stated)	-0.3%	1.6	-9.3	-2.5%	0.6%	3.0%
O=C(N/N=C/c1cccs1)c1cccc(NC(=O)c2ccc(Cl)cc2)c1	3.9%	29.1*	12.6	/	-0.2%	/
CCN(CC)C(=N)/C(C#N)=N/Nc1ccccc1	-16.5%	39.4*	92.6*	1.4%	-1.6%	-1.5%
CCn1cc(Cl)c(C(=O)Nc2cccc(C(F)(F)F)c2)n1	-12.0%	31.7*	58.3*	6.3%	-13.5%	-3.8%
COc1ccc(NC(=O)CCc2c(C)nn(-c3ccc(N4CCOCC4)nn3)c2C)cc1	-9.4%	19.5	37.8	10.6%	-1.4%	0.0%
C=CCn1c(=O)/c(=C2/Sc3cc(OC)ccc3N2C)s/c1=C1\C(=O)N(CC)C(=S)N1C	0.3%	21.2*	52.7*	/	-15.1%	/
CCC(CC)C(=O)Nc1c(C(=O)N2CCN(c3ccccc3F)CC2)oc2ccccc12	/	/	/	/	/	3.7%
COc1ccc(-n2c(C)cc(-c3cn4cccc(C)c4n3)c2C)cc1	-12.1%	2.1	9.9	-12.5%	1.3%	-4.9%
Cc1cc(C(=O)Cn2nnc3ccccc3c2=O)c(C)n1-c1ccccc1F	-20.4%	45.9*	29.4	-20.2%	1.7%	-17.3%
O=C(Nc1c2c(nn1-c1ccc(Cl)cc1)CS(=O)(=O)C2)c1ccccc1F	/	/	/	/	/	2.5%
O=C(Nc1cccc(Cl)c1)C1CCCN(c2nn3cc(-c4ccc(F)cc4)nc3s2)C1 (configuration not stated)	/	/	/	/	/	3.0%[15.4 µM]
SMILES	Giardia FBPA inh	Cycloheximide cs	Shiga toxin inh	RE007 growth inh	LmPK inhibitor	Tb PYK inh
COC(=O)c1ccc(-n2c(C)cc(C(=O)COC(=O)CC3Sc4ccccc4NC3=O)c2C)cc1 (configuration not stated)	-8.7%	20.7*	26.0*	32.1%	1.7%	-2.0%
Cc1ccc(-n2nc(C)c3c2OC(N)=C(C#N)C3c2cccs2)cc1 (configuration not stated)	3.0%	16.8*	81.3	-24.1%	3.0%	-3.5%
CCOC(=O)C1(Cc2cccc(OC)c2)CCCN(C(=O)CCN2CCCO2)C1 (configuration not stated)	/	56.7*	147.5*	8.5%	-3.6%	-1.2%
O=C(NCC(c1cccnc1)N1CCN(c2ccccc2F)CC1)C(=O)Nc1ccc(F)cc1F (configuration not stated)	/	/	/	/	/	-3.0%
C=CCOCC1CN2C(CCC(C)C2c2ccc(Br)cc2)C(=O)O1 (configuration not stated)	2.0%[12.9 µM]	/	/	/	/	/
CC1(c2ccc(OC(F)F)cc2)NC(=O)N(CC(=O)Nc2ccc3[nH]c(=O)[nH]c3c2)C1=O (configuration not stated)	/	/	/	-14.5%	/	1.2%
O=c1[nH]c2ccccc2cc1-c1nnn(-c2ccc(F)cc2)n1	1.9%	23.2*	48.9*	1.1%	1.8%	4.8%
Cc1ccccc1CSCC(=O)NC(=O)NCc1ccco1	20.5%	16.0*	11.9	11.1%	3.7%	-9.5%
Oc1ccc(/C=N/NC(=S)Nc2cccnc2)cc1	0.0%	48.2*	81.5*	25.9%	-17.4%	3.1%
Cc1ccc(NC(=O)C2CCCN(S(=O)(=O)c3ccc(C)cc3)C2)cc1 (configuration not stated)	/	/	/	/	/	3.7%
C/C(=N\NC(=O)c1ccc(CSc2nncn2C)cc1)c1cccs1	0.8%	28.4*	106.6*	0.8%	1.6%	-2.8%
CN(/N=C/c1cccnc1)c1cnc2ccccc2n1	0.5%	47.4*	64.4*	-21.4%	0.6%	-11.5%
COc1ccc(-n2ccnc(NCc3cccs3)c2=O)cc1OC	/	/	/	/	/	-5.2%
CC1CC(=O)c2cnc(NCc3ccco3)nc2C1 (configuration not stated)	5.4%	15.9*	53.3	1.1%	-2.9%	40.2%
CCCCCCC1=Cc2cc(OC)c(OC)cc2C(C(C(C)=O)C(=O)OC)O1 (configuration not stated)	-26.3%[12.9 µM]	/	/	/	/	/
Cc1ccc(OC(=O)CSc2nnc(-c3ccc4c(c3)OCO4)o2)cc1	/	/	/	/	/	-2.6%
Cc1ccc(-n2ncc3c(NCCCN4CCOCC4)ncnc32)cc1Cl	/	/	/	/	/	-8.9%
Cc1ccc(NC(=O)C=NOCC(=O)Nc2cc(C)cc(C)c2)cc1	/	/	/	-17.2%	/	6.2%
O=C(CCNC(=O)c1ccccc1Cl)Nc1ccc2c(c1)OCO2	2.7%	8.6	11.5	7.3%	-9.7%	3.7%
C=C(C)C1CC=C(C)/C(=N/NC(=O)c2ccoc2C)C1 (configuration not stated)	8.2%	65.5*	+	5.4%	3.0%	1.2%
